# Screening data: PubChem BioAssay, several laboratories
# Peg3 prom inh-1: Peg3 promoter-driven luciferase inhibitors, primary screen, cell-based, HeLa, luciferase luminescence; HeLa PEG-Prom luciferase reporter, overnight; inhibition, % at 20 µM; 360,000 tested, 1.7% active; AID 588405, 2011;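 active = inhibition of at least 50% at 20 µM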
# Shn3 3UTR inh: reduction of Shn3 3'UTR firefly luciferase signal, primary screen, Schnurri-3 inhibitor project, cell-based, Clone20 osteoblasts, set 2; 360,000 tested, 0.52% active; inhibition, % at 12.5 µM; AID 588674, 2011; Clone20 osteoblast Shn3 3'UTR firefly luciferase, 24 h;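 active = mean inhibition of at least 75% with every replicate also reaching 75%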;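 also: 0% = median of neutral control wells and 100% = pilot-screen positive control compound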
# HIF-2a block: HIF-2a reporter inhibitors, primary screen, luminescence, 786-0 RCC cells; 786-0 RCC cells HIF-2a reporter, luciferase luminescence, overnight; inhibition, % at 18.8 µM; 360,000 tested, 0.72% active;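 active = inhibition of the luminescence signal of 40% or more relative to plate controls, in a single-dose primary screen at 18.75 µM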
# CF NFkB block: inhibitors of PAF-induced NF-kB signaling, primary screen, cell-based, GFP fluorescence, uHTS. KKLEB NF-kB-GFP reporter, GFP fluorescence overnight. 360,000 tested, 0.86% active. AID 588850, 2011. inhibition, % at 5 µM;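 active = at least 50% inhibition at 5 µM, scaled per plate between neutral and stimulator controls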;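 also: PAF is a Pseudomonas aeruginosa culture filtrate used as stimulus; plate controls were PAF-stimulated DMSO wells for no effect and unstimulated DMSO wells for full effect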
# KKLEB tox: cytotoxicity in KKLEB CF airway cells, primary screen, cytotoxicity control for CF NF-kB inhibitor project, cell-based, uHTS, fluorescence assay plates; KKLEB CF airway cells viability, ATPlite luminescence, overnight; hits give low values; cells stimulated with P. aeruginosa culture filtrate; 360,000 tested, 0.36% active; activity change (cytotoxicity), % at 5 µM;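 active = corrected activity change at or below -50% at 5 µM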
# LMP1 NFkB inh: EBV LMP1-driven NF-kappaB luciferase reporter inhibitors, primary screen, cell-based, luminescence, single point; LMP1-induced NF-kappaB luciferase reporter cells; inhibition, % at 12.5 µM; 350,000 tested, 0.69% active; AID 504558, 2011; in the data active = inhibition above about 41%;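 also: 0% = neutral control wells and 100% = reference inhibitor control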
# Peg3 prom inh-2: Peg3 promoter reporter inhibitors, retest, confirmation, cell-based, HeLa, luciferase reporter, single concentration; HeLa PEG-Prom luciferase reporter, luminescence, overnight; 1,300 tested, 84% active; inhibition, % at 20 µM; shares compounds with Peg3 prom inh-1;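 active = at 20 µM dose, 40% or more inhibition averaged across four replicates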
# * marks the source's active call; other numbers are inactive results; nt = no result given. A selection: hits, their analogues and other compounds. The true share with any hit is near 2.9%.
SMILES,Peg3 prom inh-1,Shn3 3UTR inh,HIF-2a block,CF NFkB block,KKLEB tox,LMP1 NFkB inh,Peg3 prom inh-2
Cc1ccc(C)c(N2CCN(C(=O)CCn3c(=S)[nH]c4cc5c(cc4c3=O)OCO5)CC2)c1,9,-14,27,5,-1,5,nt
Cc1nc(-c2ccc(F)cc2)c(CC(=O)N(C)CC(=O)Nc2ccc(Cl)c(C(F)(F)F)c2)s1,58*,15,8,19,-26,-11,56*
Cc1cc(OCc2cc(C(=O)N3CCC(Oc4cccnc4)CC3)no2)cc(C)c1Cl,16,68,-36,0,-10,-3,nt
CCN(CC)c1ccc(/C=N/NC(=O)c2ccco2)cc1,-120,-14,-122,31,-20,-4,nt
NC(N)=N/N=C/c1cccc(Cl)c1Cl,76*,70,-7,-1,-11,-3,80*
O=C1c2ccccc2C(O)N1Cc1cccs1 (stereo unspecified),-1,-5,8,5,-7,-4,nt
C=C(C)CN1C(=O)C(C)SC1=NN=C1SCC(=O)N1C (stereo unspecified),18,-1,7,-21,4,-3,nt
Cc1cc(C2=NNC(=NC3CC3)SC2)c(C)n1Cc1ccco1,86*,38,80*,22,-12,79*,90*
CC(C)n1nc(C(=O)Oc2cc(Cl)ccc2Cl)c2ccccc2c1=O,54*,-8,3,9,-13,15,65*
O=C(Nc1ccccc1N1CCOCC1)c1cc(-c2ccncc2)nc2ccccc12,63*,14,1,1,-13,-15,57*
O=C(C1CC=CCC1)N1CCN(C(=O)C2CC=CCC2)CC1 (stereo unspecified),1,13,12,-3,3,8,nt
CCN1CCN(C(c2ccc(C(F)(F)F)cc2)c2ccc3cccnc3c2O)CC1 (stereo unspecified),55*,64,49*,16,-33,14,60*
COc1ccccc1C(=O)NCCC(=O)N1CC=C(c2ccccc2)CC1,5,-21,14,0,2,0,nt
CCn1c(=N)c(C(=O)NC)cc2c(=O)n3cccc(C)c3nc21,25,5,22,-43,8,-3,nt
COc1ccc(OC)c(NS(=O)(=O)c2ccc3[nH]c(=O)[nH]c3c2)c1,15,13,11,-15,3,-2,nt
CC12CCC(=O)C=C1CCC1C2C(=O)CC2(C)C1CC[C@]2(O)C(=O)CO (stereo partly specified),-10,7,11,5,-9,2,nt
Cc1ccc2cc3c(N)c4c(C)ccc(C)c4nc3nc2c1,103*,80,-14,-82,-12,8,97*
O=C(CNC(=O)c1cccs1)OCC(=O)c1ccccc1Cl,12,-11,19,2,7,-1,nt
COc1cc(CNC(=O)OC2CC3CC2[C@H]2CCCCN2C3=O)cc(OC)c1 (stereo partly specified),nt,nt,6,nt,nt,nt,nt
COc1ccccc1NC(=S)NC1CCCCCCCCCCC1,55*,10,22,16,-17,1,91*
Cc1ccc(C(=O)N/N=C/c2ccc([N+](=O)[O-])s2)cc1,82*,90*,91*,6,-5,13,80*
COc1ccc(S(=O)(=O)N2CCCCCC2)cc1C(=O)N(CC(C)C)C1CCS(=O)(=O)C1 (stereo unspecified),3,-16,2,-5,10,-5,nt
CN(C)CC1CCC/C(=C/c2ccc(Cl)cc2)C1=O (stereo unspecified),96*,6,1,-14,10,1,98*
Cc1[nH]nc(S(=O)CC(=O)O)c1[N+](=O)[O-] (stereo unspecified),51*,-15,24,-17,-4,-4,26
O=C(Nc1ccc(F)cc1)c1ccccc1Oc1ccc(C(F)(F)F)cc1[N+](=O)[O-],28,61,2,16,-14,-16,nt
SMILES,Peg3 prom inh-1,Shn3 3UTR inh,HIF-2a block,CF NFkB block,KKLEB tox,LMP1 NFkB inh,Peg3 prom inh-2
COCc1ccc(CN2CCC(C(=O)Nc3cccc(-c4cccc(Cl)c4)c3)CC2)o1,103*,34,34,15,-9,15,99*
CC(C)Cc1nc2oc3c(NCC(C)O)ncnc3c2c2c1CCCC2 (stereo unspecified),14,2,9,31,-35,-2,nt
Cn1c(CC(=O)Nc2ccc(Cl)c(Cl)c2)nnc1SCC(=O)NCc1ccccc1,-3,-5,17,19,-2,-2,nt
C[C@]12c3[nH]c4ccc(Cl)cc4c3CCN1C(=O)[C@@H](CC(=O)NCc1cccc(C(F)(F)F)c1)C[C@@H]2C(=O)N1CCOCC1,33,38,-11,-6,1,0,nt
O=C(CCCN1C(=O)/C(=C/c2ccccc2Cl)SC1=S)NNC(=O)c1ccccc1Cl,60*,11,93*,8,3,44*,68*
Oc1c(I)cc(Cl)c2cccnc12,55*,-7,13,7,-11,3,68*
COc1cccc(-c2cnc3c(NC=O)cc(-c4cccc(C(=O)N(C)C)c4)cn23)c1,55*,-26,0,-37,-8,nt,54*
CC1(C(=O)NCc2cccc3ccccc23)CCN1C(=O)Cc1ccc(-c2ccccc2)cc1 (stereo unspecified),53*,34,-1,-19,-11,nt,51*
CN(CC(=O)Nc1ccc(Cl)c(C(F)(F)F)c1)C(=O)c1cc(-c2ccncc2)nc2ccccc12,77*,26,17,-1,-22,-25,92*
O=C(NC1CCCCC1)Sc1ccc(Cl)cc1,66*,12,16,14,1,-11,66*
O=C(N/N=C\c1c(O)ccc2ccccc12)c1cncc(Br)c1,65*,87*,-10,22,-9,38,60*
O=C(Nc1ccc(Cl)cc1)Nc1cccc(C(=O)O)c1,53*,15,66*,-4,16,62*,36
COc1cccc(-c2cccc(-c3nc(C(=O)NCc4ccc(Oc5ccccc5)cc4)cc4c3[C@H](CCO)N(S(=O)C(C)(C)C)C4)c2)c1 (stereo partly specified),73*,-1,5,18,-26,nt,21
CCOC(=O)c1ccc(NC(=O)C2CCCN(S(=O)(=O)c3ccc(F)cc3)C2)cc1 (stereo unspecified),74*,20,19,-14,7,18,56*
Cc1nn(-c2ccccc2)c2c1C(c1ccc([N+](=O)[O-])cc1)N1C(=N2)C(=O)Nc2ccccc21 (stereo unspecified),53*,-3,2,12,-9,17,50*
